# Records with an inconclusive call do not appear. Where a call stands in place of a potency, no number is given. Values without a mark were called inactive. Activity calls are given as the source filed them. Calls come from the whole dose curve; as a rule, active = well fitted curve in the direction sought with a large enough effect; inconclusive = small, poorly fitted or top-dose-only effect, or another doubt; inactive = no such curve, though single readings can be large; an effect the other way counts as inactive or inconclusive.
# Tests used:
# [1] = target: Aldehyde dehydrogenase, mitochondrial (Homo sapiens) (UniProt P05091); assay: qHTS for Inhibitors of the Aldehyde Dehydrogenase Family (ALDH2) Primary screen (AID 2061308); note: nearly all actives have a fitted effect of over 55% in size; note: potency is the fitted concentration of half-maximal effect
# [2] = target: Retinaldehyde dehydrogenase 3 (Homo sapiens) (UniProt P47895); assay: qHTS for Inhibitors of the Aldehyde Dehydrogenase Family (ALDH1A3) Validation screen (AID 2061312); note: nearly all actives have a fitted effect of over 45% in size
# [3] = target: Retinaldehyde dehydrogenase 3 (Homo sapiens) (UniProt P47895); assay: qHTS for Inhibitors of the Aldehyde Dehydrogenase Family (ALDH1A3) Primary screen (AID 2061315)
# [4] = BET inhibitor-based combinations targeting novel dependencies in MECOM-rearranged (r) AML: OCI-AML3 cell line (AID 2202232); settings: Potency: OCI-AML3 viability; note: nearly all actives have a fitted effect of over 35% in size; note: potency is the fitted concentration of half-maximal effect
# Outline: (§1)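 A 48 hr incubation preceded viability reading by CellTiter-Glo, with 15 min room-temperature development. Dose series had 11 points; normalization used DMSO and empty wells; AUC was computed and mean-centered per line as Z-AUC.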
# [5] = BET inhibitor-based combinations targeting novel dependencies in MECOM-rearranged (r) AML: MV-4-11 cell line (AID 2202233); note: nearly all actives have a fitted effect of over 45% in size; note: potency is the fitted concentration of half-maximal effect
# Outline: (§2)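 Each compound is tested in an 11-point concentration series against 500 seeded cells/well for 48 hr. The luminescent viability signal is normalized to DMSO and blank wells, then reduced to AUC and a cell-line-centred Z-AUC.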
# [6] = BET inhibitor-based combinations targeting novel dependencies in MECOM-rearranged (r) AML: HNT-34 cell line (AID 2202234); note: nearly all actives have a fitted effect of over 35% in size; note: potency is the fitted concentration of half-maximal effect
# Outline: as §2
# [7] = BET inhibitor-based combinations targeting novel dependencies in MECOM-rearranged (r) AML: AML-191 cell line (AID 2202236; note: nearly all actives have a fitted effect of over 35% in size; note: potency is the fitted concentration of half-maximal effect)
# Outline: as §1
# [8] = BET inhibitor-based combinations targeting novel dependencies in MECOM-rearranged (r) AML: AML-194 cell line (AID 2202237; note: nearly all actives have a fitted effect of over 40% in size; note: potency is the fitted concentration of half-maximal effect)
# Outline: as §1
# [9] = target: Retinal dehydrogenase 2 (Homo sapiens) (UniProt O94788); assay: qHTS for Inhibitors of the Aldehyde Dehydrogenase Family (ALDH1A2) Confirmation screens (AID 2061314); note: nearly all actives have a fitted effect of over 65% in size; note: potency is the fitted concentration of half-maximal effect
# [10] = BET inhibitor-based combinations targeting novel dependencies in MECOM-rearranged (r) AML: SET-2 cell line (AID 2202231); settings: SET-2 AML cells viability, CellTiter-Glo luminescence, 48 h; viability: active compounds read low, series mostly up to about 46 µM; note: nearly all actives have a fitted effect of over 35% in size
# Outline: as §1
# [11] = BET inhibitor-based combinations targeting novel dependencies in MECOM-rearranged (r) AML: UCSD-AML1 cell line (AID 2202235); note: nearly all actives have a fitted effect of over 40% in size; note: potency is the fitted concentration of half-maximal effect
# Outline: as §2
# [12] = target: Aldehyde dehydrogenase 1A1 (Homo sapiens) (UniProt P00352); assay: qHTS for Inhibitors of the Aldehyde Dehydrogenase Family (ALDH1A1) Confirmatory screens (AID 2061316); note: nearly all actives have a fitted effect of over 65% in size; note: potency is the fitted concentration of half-maximal effect
structure (smiles),measurement,setting,value
O=C(Nc1cn[nH]c1-c1nc2ccc(CN3CCOCC3)cc2[nH]1)NC1CC1,Potency,[1],inactive
same,Potency,[2],inactive
same,Potency,[3],inactive
same,Potency,[4],4.68 µM (active)
same,Potency,[5],26.3 nM (active)
same,Potency,[6],0.332 µM (active)
same,Potency,[7],2.09 µM (active)
same,Potency,[8],2.09 µM (active)
CC(=O)NC(c1ccco1)c1cc(Cl)c2ccc(Cl)nc2c1O (stereo not drawn),Potency,[1],inactive
same,Potency,[9],6.34 µM (active)
CCC(=O)NS(=O)(=O)c1ccc(-c2c(-c3ccccc3)noc2C)cc1,Potency,[1],inactive
same,Potency,[2],inactive
same,Potency,[3],inactive
same,viability,[10],114%
same,Potency,[4],inactive
same,Potency,[6],inactive
same,Potency,[7],inactive
same,Potency,[8],inactive
Cn1c(=O)c2c(ncn2CC2OCCO2)n(C)c1=O,Potency,[1],inactive
same,Potency,[2],inactive
same,Potency,[3],inactive
same,viability,[10],103%
same,Potency,[4],inactive
same,Potency,[5],inactive
same,Potency,[6],inactive
same,Potency,[11],inactive
same,Potency,[8],inactive
Cc1c(NC(=O)OC[C@@H]2COCCN2)cn2ncnc(Nc3ccc4c(cnn4Cc4cccc(F)c4)c3)c12,Potency,[1],inactive
same,Potency,[2],inactive
same,Potency,[3],inactive
same,Potency,[4],10.5 µM (active)
same,Potency,[5],18600 nM (active)
same,Potency,[6],20.9 µM (active)
same,Potency,[8],23.5 µM (active)
Cc1cnc(Nc2ccc(CN3CCOCC3)cc2)nc1Nc1cccc(S(=O)(=O)NC(C)(C)C)c1,Potency,[1],inactive
same,Potency,[2],inactive
same,Potency,[3],inactive
same,Potency,[4],2.63 µM (active)
same,Potency,[5],417 nM (active)
same,Potency,[6],1.18 µM (active)
same,Potency,[11],1.48 µM (active)
same,Potency,[7],2.63 µM (active)
same,Potency,[8],2.35 µM (active)
Cc1ccc(NS(=O)(=O)c2ccc3c(c2)CCN(C(=O)C(F)(F)F)C3)cc1C,Potency,[1],inactive
same,Potency,[3],inactive
S=C(NCCCN(Cc1ccc(Cl)c(Cl)c1)c1ccc(Br)cn1)NCCc1cnc[nH]1,Potency,[1],inactive
same,Potency,[3],inactive
O=C(Nc1ccc(-c2nc3ccccc3[nH]2)cc1)c1ccc(Oc2ccccc2)cc1,Potency,[1],inactive
same,Potency,[3],inactive
Cc1cc2c(s1)c1cnn(Cc3c(F)ccc(C)c3F)c(=O)c1n2C,Potency,[1],inactive
same,Potency,[3],inactive
Cc1ccc(NC(=O)CN2C(=O)N/C(=C\c3cccn3-c3ccc([S+](N)(=O)[O-])cc3)C2=O)cc1,Potency,[1],inactive
same,Potency,[3],inactive
COc1cccc(CNc2ccc(S(=O)(=O)Nc3nccs3)cc2)c1O,Potency,[1],inactive
same,Potency,[3],inactive
Cc1cc2c(s1)c1cnn(Cc3c(F)c(F)c(C(F)(F)F)c(F)c3F)c(=O)c1n2C,Potency,[1],inactive
same,Potency,[3],inactive
COc1cc(O)c(C(CC(=O)N2CCCC(C)C2)c2ccc(OC)c(OC)c2)c(OC)c1 (stereo not drawn),Potency,[1],inactive
same,Potency,[3],inactive
CC(C)(C)OC(=O)N1CCN(c2ccc(NCc3ccc(-c4ccc(C#N)cc4)nc3)cc2)CC1,Potency,[1],inactive
same,Potency,[9],inactive
same,Potency,[3],inactive
same,Potency,[12],15.9 µM (active)
O=C1c2ccccc2NC(c2ccc(-c3ccc(C(F)(F)F)cc3)o2)N1O (stereo not drawn),Potency,[1],4.47 µM (active)
same,Potency,[9],22.5 µM (active)
same,Potency,[3],inactive
same,Potency,[12],7.12 µM (active)
Cc1ccc2nc3sc(C(=O)N4CCN(C5CCN(C)CC5)CC4)cc3cc2c1,Potency,[1],inactive
same,Potency,[9],inactive
same,Potency,[3],inactive
same,Potency,[12],12.7 µM (active)
O=C(CSc1ncnc2sc3c(c12)CCCCC3)NCc1ccco1,Potency,[1],inactive
same,Potency,[3],inactive
Cn1cncc1CNc1ncnc2ccc(-c3ccc4c(c3)OCO4)cc12,Potency,[1],inactive
same,Potency,[3],inactive
CC(O)c1ccc(-c2ccc3ncnc(N4CCOCC4)c3c2)o1 (stereo not drawn),Potency,[1],8.91 µM (active)
same,Potency,[9],14.2 µM (active)
same,Potency,[3],inactive
same,Potency,[12],11.3 µM (active)
O=[N+]([O-])c1ccccc1-c1nc(NCc2ccc(-c3cccnc3)cc2)c2ccccc2n1,Potency,[1],inactive
same,Potency,[3],inactive
O=[S+]([O-])(c1ccc2c(c1)OCCO2)N1CCN([S+](=O)([O-])c2c(F)cc(Br)cc2F)CC1,Potency,[1],inactive
same,Potency,[3],inactive
N#Cc1ccc(C[C@H](C(=O)O)N2C(=O)c3ccc(C(=O)O)cc3C2=O)cc1,Potency,[1],inactive
same,Potency,[3],inactive
O=C(Cn1cc(CNCc2ccccc2)nn1)Nc1cc(C(F)(F)F)ccc1Cl,Potency,[1],inactive
same,Potency,[3],inactive
CCCCN(C)C(=O)Cn1nc(-c2ccc(OC)cc2)ccc1=O,Potency,[1],inactive
same,Potency,[3],inactive
COc1ccc(NC(=O)C(OC(=O)CNC(=O)c2ccccc2)c2ccccc2)cc1F (stereo not drawn),Potency,[1],inactive
same,Potency,[3],inactive
O=C(NCc1ccccc1)Nc1ncnc2c1C(c1ccccc1)c1c(ccc3ccccc13)O2 (stereo not drawn),Potency,[1],inactive
same,Potency,[3],inactive
COc1ccc(S(=O)(=O)Nc2cc(OC)cc3cccnc23)cc1,Potency,[1],inactive
same,Potency,[9],1.42 µM (active)
same,Potency,[12],inactive
CCCn1c(C)nc2c(NCCCN(CCO)CCO)nc(C)nc21,Potency,[1],inactive
same,Potency,[3],inactive
Cc1cc(C)n2ncc(C(=O)Nc3ccc(C#N)cc3)c2n1,Potency,[1],inactive
same,Potency,[3],inactive
CC(=O)NC(c1cc(Cl)c2cccnc2c1O)C(C)C (stereo not drawn),Potency,[1],inactive
same,Potency,[3],inactive
O=C(NCC#CCSc1nnc(-c2cccc3ccccc23)o1)c1cccs1,Potency,[1],inactive
same,Potency,[9],12.7 µM (active)
same,Potency,[3],inactive
same,Potency,[12],8.96 µM (active)
C=C1C(=O)OC2/C=C(\COC(C)=O)CC/C=C(\C=O)CC(OC(=O)CC(C)C)C12 (stereo not drawn),Potency,[1],inactive
same,Potency,[3],inactive
O=S(=O)(Nc1nccs1)c1ccc(Nc2nc(-c3ccc(F)cc3)cs2)cc1,Potency,[1],inactive
same,Potency,[9],14.2 µM (active)
same,Potency,[3],inactive
same,Potency,[12],11.3 µM (active)
Cc1ccc(NS(=O)(=O)c2cc3c(cc2N[C@@H](C)CO)NC(=O)CC3)cc1Cl,Potency,[1],inactive
same,Potency,[9],22.5 µM (active)
same,Potency,[3],inactive
same,Potency,[12],inactive
CCOC(=O)C1CCN(C(=O)C(C)(C)NC(=O)Nc2ccc(Cl)cc2Cl)CC1,Potency,[1],inactive
same,Potency,[3],inactive
O=S1(=O)N=C(OCc2ccccc2)c2ccccc21,Potency,[1],inactive
same,Potency,[3],inactive
CN1CCN(c2cccc(Nc3nn4c(=O)c5ccc(N(C)C)cc5nc4s3)c2)CC1,Potency,[1],inactive
same,Potency,[9],14.2 µM (active)
same,Potency,[12],11.3 µM (active)
